Experiment [1] is described as follows: TOX21_p53_BLA_p2_viability: Viability Assessment in the Tox21 HCT-116 p53 Agonism Beta-lactamase Assay, Phase 2 (AID 2283591).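 Also: actives lower the ATP signal meaning cytotoxicity.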 Summed up:
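Cytotoxicity readout: CellTiter-Glo ATP luminescence, 30 min at room temperature, after the beta-lactamase read. Cells were HCT116 exposed 16 h at 37C to compounds pin-transferred at 217-fold dilution from DMSO stocks.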

Experiment [2] addresses Cellular tumor antigen p53 (Homo sapiens) (UniProt P04637). The experiment can be described thus: TOX21_p53_BLA_p2_ratio: Tox21 HCT-116 p53 Agonism Beta-lactamase Assay, Ratio, Phase 2 (AID 2283592). The gist of the method: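 First, HCT116 reporter cells settle for 5 h at 37C. Next, DMSO compound solutions are pinned in (217-fold dilution) and left 16 h. Finally, CCF4-AM substrate is loaded 2 h at room temperature and the 460/530 nm ratio read.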

A short description of experiment [3]: TOX21_p53_BLA_p3_viability: Viability Assessment in the Tox21 HCT-116 p53 Agonism Beta-lactamase Assay, Phase 3 (AID 2283593).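 Also: cells exposed to compound for 16 h before reading.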 Summed up:
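Cellular ATP was quantified by CellTiter-Glo luminescence, read after 30 min at room temperature. Beforehand, HCT116 cells (4000/well) received compound 5 h post-seeding, 217-fold diluted from DMSO, then incubated 16 h at 37C.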

Experiment [4] has as its target Cellular tumor antigen p53 (Homo sapiens) (UniProt P04637). The experiment can be described thus: TOX21_p53_BLA_p3_ratio: Tox21 HCT-116 p53 Agonism Beta-lactamase Assay, Ratio, Phase 3 (AID 2283596). Summed up: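 Cells were seeded at 4000/well, rested 5 h at 37C, then dosed with DMSO compound solutions (217-fold dilution) for 16 h. CCF4-AM substrate was loaded for 2 h at room temperature, and the 460/530 nm emission ratio was fitted for gain of signal versus DMSO.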

Experiment [5] is described as follows: TOX21_p53_BLA_p4_viability: Viability Assessment in the Tox21 HCT-116 p53 Agonism Beta-lactamase Assay, Phase 4 (AID 2283597).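 Also: hits lower the luminescence signal meaning cytotoxicity.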 Summed up:
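4000 HCT116 cells per well; 5 h attachment; compounds from DMSO, 217-fold dilution; 16 h at 37C. Then CCF4-AM, 2 h RT, followed by CellTiter-Glo, 30 min RT, luminescence. Decrease = cytotoxicity.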

Experiment [6] deals with Cellular tumor antigen p53 (Homo sapiens) (UniProt P04637). The experiment is described as follows: TOX21_p53_BLA_p5_ratio: Tox21 HCT-116 p53 Agonism Beta-lactamase Assay, Ratio, Phase 5 (AID 2283599). Summed up:
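Beta-lactamase reporter ratio (blue 460 nm over green 530 nm, 405 nm excitation) after 2 h CCF4-AM loading, in HCT-116 cells exposed 16 h at 37 C to compounds pinned at 217-fold dilution. Increases relative to DMSO baseline scored.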

For experiment [7] the target is unchanged. The experiment is described as follows: TOX21_p53_BLA_p4_ratio: Tox21 HCT-116 p53 Agonism Beta-lactamase Assay, Ratio, Phase 4 (AID 2283601). Summed up: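 Signal is the blue/green (460nm/530nm) ratio of cleaved versus uncleaved CCF4-AM substrate, read after 2 h substrate loading. Cells were HCT116 carrying the p53-responsive beta-lactamase reporter, dosed 16 h at 37C, 5% CO2; CellTiter-Glo measured in parallel.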

In experiment [8] the target is Thyroid hormone receptor alpha (Rattus norvegicus) + Thyroid hormone receptor beta (Rattus norvegicus) (UniProt P18113+P63059). The experiment can be described thus: TOX21_TR_LUC_GH3_Antagonist_Followup: Tox21 GH3 Thyroid Hormone Receptor Antagonism Luciferase Follow-Up Assay (AID 2283942). The gist of the method:
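Loss of T3-driven (1.0 nM final) reporter activity in GH3 cells was read by ONE-Glo luminescence after 24 h incubation at 37C; 15-point compound series spanned 92 uM to 5nM final, 1,500 cells/well.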

A short description of experiment [9]: TOX21_TRB_BLA_Antagonist_Followup_viability: Viability Assessment in the Tox21 Thyroid Hormone Receptor beta Antagonism Beta-lactamase (BLA) Follow-Up Assay (AID 2283961). Summed up: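 HEK293T cells with GAL4-human TRβ LBD and UAS-bla reporter, 3,000 cells/well in 2% charcoal-stripped FBS medium; 11-point concentrations in triplicate, 18 h at 37C. Viability from ATP by CellTiter-Glo luminescence, 30 min RT, same plates.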

A further experiment has as its target THRB (gene 7068) (UniProt P10828). The experiment can be described thus: TOX21_TRB_COA_Antagonist_Followup_ratio: Tox21 Thyroid Hormone Receptor beta Antagonism through Coactivator Recruitment Follow-Up Assay, Ratio (AID 2283967). The gist of the method: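 Coactivator recruitment to the GST-tagged TRb ligand-binding domain (5.0 nM) was read as the 520/495 nm TR-FRET ratio, using 200 nM fluorescein SRC-2 peptide and 2 nM terbium anti-GST. Scaled between DMSO and T3 wells; loss of signal fitted.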

Experiment [10] addresses Retinoic acid receptor RXR-alpha (Homo sapiens) (UniProt P19793). The experiment is described as follows: TOX21_TR_RXR_BLA_Antagonist_Followup_ratio: Tox21 Thyroid Hormone Receptor beta Retinoid X Receptor alpha (RXRa) Antagonism Beta-lactamase (BLA) Follow-Up Assay, Ratio (AID 2283972). The gist of the method:
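RXRa-UAS-bla HEK293T cells, 2,500/well in phenol red-free DMEM with 2% charcoal-stripped FBS, 5 h attachment, then compounds (11 concentrations, triplicate) for 16 h at 37C; FRET-B/GCCF4-AM substrate 2 h RT; 460:530 nm ratio, loss of signal vs DMSO.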

The nature of experiment [11]: TOX21_p53_BLA_p5_viability: Viability Assessment in the Tox21 HCT-116 p53 Agonism Beta-lactamase Assay, Phase 5 (AID 2283600). The gist of the method:
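Decreased CellTiter-Glo luminescence denotes lost viability. Exposure: 16 h at 37C, 5% CO2, with compounds from DMSO stocks diluted 217-fold in wells of 4000 cells.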

This passage reports outcome and AC50 results from PubChem BioAssay (EPA / NIEHS).

Records with an inconclusive call do not appear. Activity calls are given as the source filed them. The calls were made as follows: active = hit-call score of the fitted dose curve at least 0.9, where 1 is the maximum; inconclusive = response in the unintended direction; inactive = score below 0.9.

By AC50 is commonly meant the concentration giving half of the maximal activity seen.

Cellular tumor antigen p53 (Homo sapiens), sequence (P04637 whole entry, looked up): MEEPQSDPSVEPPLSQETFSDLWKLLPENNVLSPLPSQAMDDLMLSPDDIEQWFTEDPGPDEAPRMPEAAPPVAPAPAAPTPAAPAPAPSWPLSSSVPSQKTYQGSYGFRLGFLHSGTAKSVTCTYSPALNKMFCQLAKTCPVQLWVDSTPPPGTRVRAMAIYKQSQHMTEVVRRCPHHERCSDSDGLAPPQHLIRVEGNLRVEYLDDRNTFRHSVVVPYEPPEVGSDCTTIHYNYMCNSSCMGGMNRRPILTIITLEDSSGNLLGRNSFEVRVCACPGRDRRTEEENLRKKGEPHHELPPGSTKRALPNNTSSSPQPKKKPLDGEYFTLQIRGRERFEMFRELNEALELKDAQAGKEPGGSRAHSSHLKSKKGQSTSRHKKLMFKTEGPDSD
Retinoic acid receptor RXR-alpha (Homo sapiens), sequence (P19793 whole entry, looked up): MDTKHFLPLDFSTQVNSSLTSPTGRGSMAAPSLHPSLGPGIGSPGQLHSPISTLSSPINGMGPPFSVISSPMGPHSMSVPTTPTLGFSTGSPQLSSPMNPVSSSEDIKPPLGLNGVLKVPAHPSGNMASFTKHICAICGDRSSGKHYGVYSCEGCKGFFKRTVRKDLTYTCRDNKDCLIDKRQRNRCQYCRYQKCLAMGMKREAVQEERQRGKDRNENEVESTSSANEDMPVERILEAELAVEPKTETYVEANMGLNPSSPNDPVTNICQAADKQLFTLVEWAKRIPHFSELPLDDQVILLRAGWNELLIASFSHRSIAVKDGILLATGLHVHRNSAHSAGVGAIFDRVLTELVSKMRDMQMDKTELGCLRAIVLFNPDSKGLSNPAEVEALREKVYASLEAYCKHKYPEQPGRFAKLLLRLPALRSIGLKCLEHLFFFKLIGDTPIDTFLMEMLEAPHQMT
THRB (gene 7068), sequence (P10828 whole entry, looked up, the tested form may be a part): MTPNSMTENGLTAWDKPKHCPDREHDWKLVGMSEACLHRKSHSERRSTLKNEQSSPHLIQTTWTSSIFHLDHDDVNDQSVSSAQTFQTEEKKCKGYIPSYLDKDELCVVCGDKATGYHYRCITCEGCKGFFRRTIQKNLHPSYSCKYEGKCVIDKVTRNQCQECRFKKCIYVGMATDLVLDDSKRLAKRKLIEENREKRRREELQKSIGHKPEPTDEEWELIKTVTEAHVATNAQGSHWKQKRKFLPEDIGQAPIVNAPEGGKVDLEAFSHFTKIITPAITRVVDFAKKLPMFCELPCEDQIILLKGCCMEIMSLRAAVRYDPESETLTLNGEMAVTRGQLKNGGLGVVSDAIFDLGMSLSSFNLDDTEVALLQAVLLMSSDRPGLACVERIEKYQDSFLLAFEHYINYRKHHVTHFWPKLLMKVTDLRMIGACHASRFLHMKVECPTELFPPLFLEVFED

For the compound `Oc1c(Cl)c(Cl)cc(Cl)c1Cl`, the call in [1], in experiment [3] and in [5] was inactive. For the same compound, the AC50 in [2] was 12.2 µM (active); in experiment [4], 13.4 µM (active); in experiment [6], 18.7 µM (active); in experiment [7], 22.6 µM (active).

As to `COc1ccc2c3c1O[C@H]1[C@@H](O)C=C[C@H]4[C@@H](C2)NCC[C@@]341`, the call in [1], in [2], in experiment [3], in experiment [4], in [5] and in experiment [6] was inactive. In addition, the result in experiment [7] was inactive.

With `COC1=CC(=O)O[C@@H](/C=C/c2ccc3c(c2)OCO3)C1`, the result in experiment [1], in [2], in experiment [3], in experiment [4], in [5] and in experiment [6] was inactive. Further, the result (in experiment [7]; in experiment [8]; in experiment [9]; in the experiment with THRB (gene 7068); in [10]) was inactive.

For `C[C@]12N[C@H](Cc3ccccc31)c1ccccc12`, the outcome in experiment [1], in [2], in [3], in experiment [4], in experiment [11] and in [7] was inactive.

As for `O=CC(Br)(Br)Br`, the outcome in experiment [1], in experiment [3], in experiment [4] and in experiment [7] was inactive. Also, the results for the AC50 in [2] and in experiment [6] were 82.7 µM (active) and 29.9 µM (active), respectively.

Turning to `CN1C(=O)NC(=O)C(C)(C2=CCCCC2)C1=O` (configuration not stated), the compound was classed as inactive in [1], in experiment [2], in experiment [3], in [4], in experiment [6] and in experiment [11]. Moreover, in [7], the result was inactive.

Take `O=C(O)CC(Cl)C(=O)O` (configuration not stated): the outcome in experiment [1], in [3], in experiment [4], in experiment [6], in experiment [11] and in experiment [7] was inactive. Also, the AC50 in experiment [2] is 57.3 µM (active).

As to `C[C@@H]1CN(C2CCC(C#N)(c3ccc(F)cc3)CC2)CC[C@]1(C(=O)O)c1ccccc1` (some centres not stated), the compound was called inactive in [1], in experiment [2], in experiment [3], in experiment [4], in experiment [6] and in experiment [7].

As for `COC(=O)[C@@H](N)CCCN/C(N)=N/[N+](=O)[O-]`, the outcome in experiment [1], in experiment [2], in experiment [3], in experiment [4], in experiment [6] and in experiment [7] was inactive.

`NC(=O)CI`: the outcome in experiment [1], in experiment [2], in experiment [3], in experiment [4], in experiment [6] and in [7] was inactive.

Turning to `c1ccccc1`, the outcome in [1], in experiment [2], in experiment [3], in experiment [4] and in experiment [7] was inactive.

For the compound `C[C@@H](CO)NC(=O)[C@@H]1C=C2c3cccc4[nH]cc(c34)C[C@H]2N(C)C1`, the compound was called inactive in experiment [1], in experiment [2], in [3], in experiment [4], in [6] and in experiment [11]. Further, in experiment [7], the result was inactive.

Regarding `CC(C)(O)C(Cl)(Cl)Cl`, the compound was called inactive in experiment [1], in experiment [2], in experiment [3], in experiment [4] and in experiment [11].

For `CCCCN=C=O`, the call in [1], in [2], in experiment [3], in experiment [4], in experiment [5] and in experiment [7] was inactive.

For the compound `CCCCCCCCCCCCCC[P+](CCCCCC)(CCCCCC)CCCCCC` (tested in a mixture with another compound), the AC50 in [1] was 11.7 µM (active); in [2] it was 21.4 µM (active); in experiment [3] it was 24.1 µM (active); in experiment [4] it was 33.5 µM (active); in [6], 46.8 µM (active); in experiment [11], 15.2 µM (active). Further, the outcome in [7] was inactive.

On to `C1CCC2CCCCC2C1` (configuration not stated), for which the result in [1], in [2], in experiment [3], in experiment [4], in [6] and in experiment [7] was inactive.

On to `F/C(COc1ccc2c(c1)[nH]c1ccccc12)=C1/CN2CCC1CC2`, for which the call in [1], in [2], in experiment [3], in experiment [4], in experiment [6] and in experiment [11] was inactive. Also, the outcome in experiment [7] was inactive.

On to `OCCSCSCCO`, for which the call in [1], in [2], in experiment [3], in experiment [4], in experiment [6] and in experiment [11] was inactive. In addition, in experiment [7], the result was inactive.

With `C=CCc1cc(OC)c2c(c1)OCO2`, the compound was called inactive in experiment [1], in experiment [2], in experiment [3], in experiment [4], in experiment [6] and in [7].

For the compound `C(CCOCC1CO1)COCC1CO1` (configuration not stated), the outcome in experiment [1], in experiment [2], in experiment [3], in [6], in experiment [11] and in experiment [7] was inactive. Moreover, the AC50 in experiment [4] is 65.2 µM (active).

As to `O=C(O)c1ccc2[nH]cc(CCCCN3CC=C(c4ccccc4)CC3)c2c1`, the result in [1], in experiment [2], in [3], in experiment [4], in experiment [6] and in experiment [7] was inactive.

Regarding `O=c1[nH]oc2c1CCNC2`, the compound was classed as inactive in experiment [1], in [2], in experiment [3], in [4], in [6] and in experiment [7].

With `NC(=O)CS(=O)C(c1ccccc1)c1ccccc1` (configuration not stated), the compound was classed as inactive in experiment [1], in experiment [2], in experiment [3], in experiment [4] and in experiment [6].

As to `Oc1cccc(Cl)c1`, the compound was called inactive in experiment [1], in experiment [2], in [3], in experiment [4], in experiment [6] and in [11]. Also, in [7], the result was inactive.

On to `C=CC1CC=CCC1` (configuration not stated), for which the compound was classed as inactive in [1], in experiment [2], in experiment [3], in [4] and in experiment [6].

For the compound `CC(C)[N+](C)(CCC(C(N)=O)(c1ccccc1)c1ccccc1)C(C)C`, the outcome in experiment [1], in experiment [2], in experiment [3], in experiment [4], in experiment [6] and in experiment [11] was inactive. For the same compound, in [7], the outcome was inactive.

As to `COC(=O)C(c1ccccc1)C1CCCCN1` (configuration not stated), the compound was classed as inactive in experiment [1], in experiment [2], in experiment [3], in experiment [4], in experiment [6] and in experiment [7].

As to `CCBr`, the call in experiment [1], in [2], in experiment [3], in experiment [4], in experiment [11] and in experiment [7] was inactive.

As to `S=C=S`, the call in experiment [1], in [2], in [3], in experiment [4], in experiment [6] and in [11] was inactive. The outcome in experiment [7] was inactive.
